Measured values taken from PubChem BioAssay AID1159580 (chemical genetic matrix, 2015).
Screen size: about 5,500 compounds; about 2,000 (36%) were called active. Inconclusive results (about 18%) are left out. No stated cut-off is given here; in the data, active means normalized growth mostly below about 0.91 (no sharp cut-off); inconclusive means no clear call, values can overlap the other calls; inactive means mostly above about 0.92. This is one part of the list.

Assay: chemical genetic growth profiling, strain panel (AID 1159580);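 further: tested at 20 µM; growth read once vehicle control cultures reached saturation at 30 °C; 1 = growth at the plate median or of vehicle wells; lower values mean less growth of the strain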
Settings: growth OD
[1] = S. cerevisiae deletion strains, locus YAL013W, strain DEP1, active compounds read low
[2] = S. cerevisiae deletion strains, locus YAL040C, strain CLN3, active compounds read low
[3] = S. cerevisiae deletion strains, locus YCL061C, strain MRC1 (second series), active compounds read low
[4] = S. cerevisiae deletion strains, locus YDR363W, strain ESC2, active compounds read low
[5] = S. cerevisiae deletion strains, locus YER002W, strain NOP16, active compounds read low
[6] = S. cerevisiae deletion strains, locus YJR075W, strain HOC1, active compounds read low
[7] = S. cerevisiae deletion strains, locus YMR263W, strain SAP30, active compounds read low
[8] = S. cerevisiae deletion strains, locus YNL175C, strain NOP13, active compounds read low
[9] = S. cerevisiae deletion strains, locus YNL197C, strain WHI3, active compounds read low
[10] = S. cerevisiae deletion strains, locus YNL224C, strain SQS1, active compounds read low
[11] = S. cerevisiae deletion strains, locus YOR083W, strain WHI5 (second series), active compounds read low
[12] = S. cerevisiae deletion strains, locus YPL055C, strain LGE1, active compounds read low
[13] = S. cerevisiae deletion strains, locus YGR078C, strain PAC10, active compounds read low
[14] = S. cerevisiae deletion strains, locus YNL153C, strain GIM3, active compounds read low
[15] = S. cerevisiae deletion strains, locus YAR019C, strain CDC15, active compounds read low
[16] = S. cerevisiae deletion strains, locus YBL105C, strain PKC1, active compounds read low
[17] = S. cerevisiae deletion strains, locus YBR135W, strain CKS1, active compounds read low
[18] = S. cerevisiae deletion strains, locus YBR136W, strain MEC1, active compounds read low
[19] = S. cerevisiae deletion strains, locus YBR160W, strain CDC28, active compounds read low
[20] = S. cerevisiae deletion strains, locus YDL017W, strain CDC7, active compounds read low
[21] = S. cerevisiae deletion strains, locus YDL028C, strain MPS1, active compounds read low
[22] = S. cerevisiae deletion strains, locus YDL101C, strain DUN1, active compounds read low
[23] = S. cerevisiae deletion strains, locus YDL108W, strain KIN28, active compounds read low
[24] = S. cerevisiae deletion strains, locus YDL132W, strain cdc53, active compounds read low
[25] = S. cerevisiae deletion strains, locus YDL214C, strain PRR2, active compounds read low
[26] = S. cerevisiae deletion strains, locus YDR052C, strain DBF4, active compounds read low
[27] = S. cerevisiae deletion strains, locus YDR054C, strain cdc34, active compounds read low
[28] = S. cerevisiae deletion strains, locus YDR226W, strain ADK1, active compounds read low
[29] = S. cerevisiae deletion strains, locus YDR477W, strain SNF1, active compounds read low
[30] = S. cerevisiae deletion strains, locus YER123W, strain YCK3, active compounds read low
[31] = S. cerevisiae deletion strains, locus YER133W, strain GLC7, active compounds read low
[32] = S. cerevisiae deletion strains, locus YFL009W, strain cdc4, active compounds read low
[33] = S. cerevisiae deletion strains, locus YFL029C, strain CAK1, active compounds read low
[34] = S. cerevisiae deletion strains, locus YFR003C, strain YPI1, active compounds read low
[35] = S. cerevisiae deletion strains, locus YFR019W, strain FAB1, active compounds read low
[36] = S. cerevisiae deletion strains, locus YFR028C, strain CDC14, active compounds read low
[37] = S. cerevisiae deletion strains, locus YGR040W, strain KSS1, active compounds read low
[38] = S. cerevisiae deletion strains, locus YGR052W, strain FMP48, active compounds read low
[39] = S. cerevisiae deletion strains, locus YGR092W, strain DBF2, active compounds read low
[40] = S. cerevisiae deletion strains, locus YHR030C, strain SLT2, active compounds read low
[41] = S. cerevisiae deletion strains, locus YHR079C, strain IRE1, active compounds read low
[42] = S. cerevisiae deletion strains, locus YHR082C, strain KSP1, active compounds read low
[43] = S. cerevisiae deletion strains, locus YHR205W, strain SCH9, active compounds read low
[44] = S. cerevisiae deletion strains, locus YIL147C, strain SLN1, active compounds read low
[45] = S. cerevisiae deletion strains, locus YJL095W, strain BCK1, active compounds read low
[46] = S. cerevisiae deletion strains, locus YJL128C, strain PBS2, active compounds read low
[47] = S. cerevisiae deletion strains, locus YJL157C, strain FAR1, active compounds read low
[48] = S. cerevisiae deletion strains, locus YJR016C, strain ILV3, active compounds read low
[49] = S. cerevisiae deletion strains, locus YJR066W, strain TOR1 (second series), active compounds read low
[50] = S. cerevisiae deletion strains, locus YJR066W, strain TOR1, active compounds read low
[51] = S. cerevisiae deletion strains, locus YKL048C, strain ELM1, active compounds read low
[52] = S. cerevisiae deletion strains, locus YKL067W, strain YNK1, active compounds read low
[53] = S. cerevisiae deletion strains, locus YKL101W, strain HSL1, active compounds read low
[54] = S. cerevisiae deletion strains, locus YKL193C, strain SDS22, active compounds read low
[55] = S. cerevisiae deletion strains, locus YKL203C, strain TOR2, active compounds read low
[56] = S. cerevisiae deletion strains, locus YLR113W, strain HOG1, active compounds read low
[57] = S. cerevisiae deletion strains, locus YLR133W, strain CKI1, active compounds read low
[58] = S. cerevisiae deletion strains, locus YLR403W, strain SFP1, active compounds read low
[59] = S. cerevisiae deletion strains, locus YML070W, strain DAK1, active compounds read low
[60] = S. cerevisiae deletion strains, locus YMR001C, strain CDC5, active compounds read low
[61] = S. cerevisiae deletion strains, locus YMR205C, strain PFK2 (second series), active compounds read low
[62] = S. cerevisiae deletion strains, locus YMR277W, strain FCP1, active compounds read low
[63] = S. cerevisiae deletion strains, locus YNL006W, strain LST8, active compounds read low
[64] = S. cerevisiae deletion strains, locus YNL020C, strain ARK1, active compounds read low
[65] = S. cerevisiae deletion strains, locus YNL161W, strain CBK1, active compounds read low
[66] = S. cerevisiae deletion strains, locus YNL183C, strain NPR1, active compounds read low
[67] = S. cerevisiae deletion strains, locus YNL207W, strain RIO2, active compounds read low
[68] = S. cerevisiae deletion strains, locus YNL222W, strain SSU72, active compounds read low
[69] = S. cerevisiae deletion strains, locus YNL307C, strain MCK1 (second series), active compounds read low
[70] = S. cerevisiae deletion strains, locus YOL078W, strain AVO1, active compounds read low
[71] = S. cerevisiae deletion strains, locus YOL136C, strain PFK27, active compounds read low
[72] = S. cerevisiae deletion strains, locus YOR061W, strain CKA2, active compounds read low
[73] = S. cerevisiae deletion strains, locus YOR119C, strain RIO1, active compounds read low
[74] = S. cerevisiae deletion strains, locus YOR231W, strain MKK1, active compounds read low
[75] = S. cerevisiae deletion strains, locus YOR329C, strain SCD5, active compounds read low
[76] = S. cerevisiae deletion strains, locus YPL031C, strain PHO85, active compounds read low
[77] = S. cerevisiae deletion strains, locus YPL153C, strain RAD53, active compounds read low
[78] = S. cerevisiae deletion strains, locus YPL204W, strain HRR25, active compounds read low
[79] = S. cerevisiae deletion strains, locus YPL209C, strain IPL1, active compounds read low
[80] = S. cerevisiae deletion strains, locus YPL256C, strain CLN2, active compounds read low
[81] = S. cerevisiae deletion strains, locus YPR025C, strain CCL1, active compounds read low
[82] = S. cerevisiae deletion strains, locus YPR106W, strain ISR1, active compounds read low
[83] = S. cerevisiae deletion strains, locus YPR111W, strain DBF20, active compounds read low
[84] = S. cerevisiae deletion strains, strain NNK1, active compounds read low
[85] = S. cerevisiae deletion strains, strain TSCII, active compounds read low

Measured: normalized growth

O=P(O)(O)C(Cl)(Cl)P(=O)(O)O
inactive: [1] 1.01 | [2] 0.972 | [3] 0.995 | [4] 1.04 | [5] 1.01 | [6] 1.03 | [7] 1 | [8] 1 | [9] 0.968 | [10] 1.02 | [11] 0.973 | [12] 1.02

CC12NC(Cc3ccccc31)c1ccccc12 (stereo not given)
inactive: [2] 0.983 | [3] 0.984 | [4] 1.04 | [5] 1.01 | [13] 0.992 | S. cerevisiae deletion strains, locus YNL128W, strain TEP1, active compounds read low 1.06 | [14] 0.997 | [8] 1 | [9] 1.01 | [10] 0.988 | [11] 1 | [12] 1.01

CC1(C)CC(=O)C=C(Sc2nc3ccccc3o2)C1
inactive: [15] 0.966 | [16] 0.968 | [17] 0.955 | [18] 0.965 | [19] 0.962 | [20] 0.974 | [21] 0.965 | [22] 0.958 | [23] 0.961 | [24] 0.947 | [25] 0.933 | [26] 0.984 | [27] 0.949 | [28] 0.967 | [29] 0.949 | [30] 0.926 | [31] 0.979 | [32] 0.953 | [33] 0.965 | [34] 0.971 | [35] 0.941 | [36] 0.957 | [37] 0.945 | [38] 0.916 | [39] 0.739 | [40] 0.983 | [41] 0.955 | [42] 0.992 | [43] 0.861 | [44] 0.962 | [45] 0.837 | [46] 0.924 | [47] 0.951 | [48] 0.952 | [49] 0.875 | [50] 0.946 | [51] 0.961 | [52] 0.946 | [53] 0.925 | [54] 0.953 | [55] 0.99 | [57] 0.938 | [58] 0.901 | [59] 0.927 | [60] 0.961 | [61] 0.948 | [62] 0.956 | [63] 0.974 | [64] 0.944 | [65] 0.967 | [66] 0.951 | [67] 0.948 | [68] 0.964 | [69] 0.873 | [70] 0.947 | [71] 0.907 | [72] 0.955 | [73] 1.01 | [74] 0.902 | [75] 0.97 | [76] 0.946 | [77] 0.949 | [78] 0.935 | [79] 0.965 | [80] 0.967 | [81] 0.968 | [82] 0.964 | [83] 0.939 | [84] 0.961 | [85] 0.956
active: [56] 0.832

Cc1onc(-c2c(Cl)cccc2Cl)c1-c1nc(-c2ccc3c(c2)OCCO3)cs1
inactive: [1] 1.01 | S. cerevisiae deletion strains, locus YBR229C, strain ROT2, active compounds read low 1.01 | S. cerevisiae deletion strains, locus YCL061C, strain MRC1, active compounds read low 1 | [22] 1.01 | S. cerevisiae deletion strains, locus YDR150W, strain NUM1, active compounds read low 1.03 | S. cerevisiae deletion strains, locus YEL061C, strain CIN8, active compounds read low 1.02 | [13] 0.991 | [40] 0.998 | S. cerevisiae deletion strains, locus YHR087W, strain rtc3, active compounds read low 1.01 | S. cerevisiae deletion strains, locus YJL187C, strain SWE1, active compounds read low 1 | S. cerevisiae deletion strains, locus YJR043C, strain POL32, active compounds read low 1.01 | [6] 0.99 | S. cerevisiae deletion strains, locus YLR039C, strain RIC1, active compounds read low 0.959 | S. cerevisiae deletion strains, locus YLR058C, strain SHM2 (second series), active compounds read low 1.01 | S. cerevisiae deletion strains, locus YLR085C, strain ARP6, active compounds read low 0.973 | S. cerevisiae deletion strains, locus YLR262C, strain YPT6, active compounds read low 1 | S. cerevisiae deletion strains, locus YML094W, strain GIM5, active compounds read low 0.991 | S. cerevisiae deletion strains, locus YMR219W, strain ESC1, active compounds read low 1 | [7] 0.993 | S. cerevisiae deletion strains, locus YMR307W, strain GAS1, active compounds read low 0.946 | [14] 0.997 | S. cerevisiae deletion strains, locus YNL298W, strain CLA4 (second series), active compounds read low 0.987 | S. cerevisiae deletion strains, locus YNL322C, strain KRE1, active compounds read low 1.02 | S. cerevisiae deletion strains, locus YNR030W, strain Alg12, active compounds read low 1.02 | S. cerevisiae deletion strains, locus YOL006C, strain TOP1, active compounds read low 0.999 | [12] 1.04 | S. cerevisiae deletion strains, locus YPL241C, strain CIN2, active compounds read low 1.02 | S. cerevisiae deletion strains, locus YPR135W, strain CTF4, active compounds read low 0.934 | S. cerevisiae strains, strain wild type, active compounds read low 1.01

Oc1c(Cl)cc(Cl)cc1C=Nc1nc(-c2ccc3ccccc3c2)cs1
active: [30] 0.59 | [39] 0.342 | [40] 0.486 | [47] 0.685 | [56] 0.62 | [57] 0.701 | [58] 0.639 | [59] 0.651 | [61] 0.741 | [64] 0.684 | [71] 0.537 | [72] 0.58 | [80] 0.558
inactive: [15] 0.958 | [16] 0.966 | [17] 0.947 | [18] 0.957 | [19] 0.96 | [20] 0.958 | [21] 0.958 | [22] 0.962 | [23] 0.959 | [24] 0.971 | [25] 0.793 | [26] 0.969 | [27] 0.957 | [28] 0.966 | [29] 0.802 | [31] 0.791 | [32] 0.956 | [33] 0.963 | [34] 0.961 | [35] 0.78 | [36] 0.966 | [37] 0.833 | [38] 0.827 | [41] 0.557 | [42] 0.814 | [43] 0.737 | [44] 0.952 | [45] 0.51 | [46] 0.971 | [48] 0.962 | [49] 0.86 | [50] 0.626 | [51] 0.871 | [52] 0.787 | [53] 0.854 | [54] 0.953 | [55] 0.824 | [60] 0.957 | [62] 0.958 | [63] 0.96 | [65] 0.965 | [66] 0.72 | [67] 0.959 | [68] 0.961 | [69] 0.757 | [70] 0.957 | [73] 0.855 | [74] 0.623 | [75] 0.963 | [76] 0.809 | [77] 0.768 | [78] 0.766 | [79] 0.954 | [81] 0.962 | [82] 0.973 | [83] 0.949 | [84] 0.964 | [85] 0.953
